# Values joined by “and” are separate entries in the source; they are usually repeats but may differ in a detail not shown here. Equal entries are not always repeated. Unmarked numbers belong to inactive results. Results filed as inconclusive are left out. Where a call stands in place of a potency, no number is given. Active and inactive are the calls of the source. Unless noted, calls follow the shape of the dose curve; as a rule, active = well fitted curve in the direction sought with a large enough effect in the repeat runs; inconclusive = weak or mixed curves; inactive = no such curve, though single readings can be large; an effect the other way counts as inactive or inconclusive.
# How the values were obtained:
# [1] = qHTS assay to identify small molecule agonists of the hypoxia (HIF-1) signaling pathway - cell viability counter screen (AID 1224844; calls by dose curve; also: nearly all actives have a fitted effect of over 50% in size)
# Method in brief: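 Viability counter screen: HRE-bla ME-180 cells plated 5 hrs before compound addition, treated 17 hrs at 37C and 5% CO2, then CellTiter-Glo added after the FRET reporter read; luminescence after 30 min.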
# [2] = qHTS assay to identify small molecule agonists of H2AX (AID 1224845; active = well fitted activation curve with a large enough effect in the signal ratio in the repeat runs, not every such curve was filed as active; the % refers to the signal ratio)
# Method in brief: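 Wild-type CHO-K1 cells, plated overnight, exposed 3hr at 37C to 15 concentrations (0.76% DMSO final). Lysed, then HTRF anti-pH2AX (S139) cryptate and anti-H2AX-d2 antibodies, 24 hr room temperature; 665/620 nm emission read.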
# [3] = qHTS assay to identify small molecule agonists of the hypoxia (HIF-1) signaling pathway (AID 1224846; active = well fitted activation curve with a large enough effect in the signal ratio in the repeat runs, not every such curve was filed as active; the % refers to the signal ratio)
# Method in brief: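 Agonist mode reporter screen. ME-180 cells stably expressing bla under HRE control received test compounds in DMSO for 17 hrs (37C, 5% CO2), and beta-lactamase activity was then detected with the CCF4-AM FRET substrate.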
# [4] = qHTS assay to identify small molecule agonists of H2AX - cell viability counter screen (AID 1224847; calls by dose curve; also: nearly all actives have a fitted effect of over 30% in size; also: potency is read from the fitted curve at half-maximal effect; as to activity change, negative = cytotoxicity: top concentration of the series differs between compounds)
# Method in brief: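 Compounds tested at 15 concentrations were incubated 3 hr at 37C with wild-type CHO-K1 cells; cellular ATP-based luminescence (CellTiter-Glo) indicated viability.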
# [5] = qHTS RealTime-Glo MT Cell Viability Assay in HepG2 cells - 24 hour (AID 1224867); also: nearly all actives have a fitted effect of over 50% in size
# Method in brief: (§1)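 Tox21 10K library screened in qHTS format on HepG2 cells carrying RealTime-Glo reagents. Compounds were added after a 5 h preincubation, and the luminescent signal from continuous culture was measured repeatedly during 40 h treatment.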
# [6] = qHTS RealTime-Glo MT Cell Viability Assay in HEK293 cells - 32 hour (AID 1224868); also: nearly all actives have a fitted effect of over 50% in size; also: potency is read from the fitted curve at half-maximal effect; as to activity change, negative = cytotoxic: top concentration of the series differs between compounds
# Method in brief: (§2)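 Luminescence generated by NanoLuc from substrate produced by living HEK293 cells served as the viability signal. Each value reflects the reading at its stated time point during continuous 40 h compound exposure at 37 C.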
# [7] = A CellTox Green Cytotoxicity Assay to monitor cytotoxicity in HEK293 cells - 0 hour (AID 1224869); also: nearly all actives have a fitted effect of over 50% in size
# Method in brief: (§3)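 Dead-cell fluorescence measured kinetically: asymmetric cyanine dye, HEK293, 600 cells/well, 5 h settle, 23 nL cpd/DMSO, 37 C, reads 0–40 h every 8 h.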
# [8] = qHTS RealTime-Glo MT Cell Viability Assay in HepG2 cells - 40 hour (AID 1224870); also: nearly all actives have a fitted effect of over 50% in size
# Method in brief: (§4)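 HepG2 cells (600/well) mixed with RealTime-Glo MT reagent, settled 5 h at 37 C/5% CO2 before compound addition. Nonlytic NanoLuc luminescence from viable-cell prosubstrate reduction read repeatedly during 40 h treatment at 37 C.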
# [9] = A CellTox Green Cytotoxicity Assay to monitor cytotoxicity in HEK293 cells - 40 hour (AID 1224871); also: nearly all actives have a fitted effect of over 45% in size; also: potency is read from the fitted curve at half-maximal effect
# Method in brief: as §3
# [10] = qHTS RealTime-Glo MT Cell Viability Assay in HEK293 cells - 16 hour (AID 1224872)
# Method in brief: as §2
# [11] = qHTS RealTime-Glo MT Cell Viability Assay in HepG2 cells - 8 hour (AID 1224873); also: nearly all actives have a fitted effect of over 55% in size
# Method in brief: as §4
# [12] = qHTS RealTime-Glo MT Cell Viability Assay in HEK293 cells - 40 hour (AID 1224874); settings: RealTime-Glo luminescence; max response: stronger effect = lower value; also: nearly all actives have a fitted effect of over 50% in size; also: potency is read from the fitted curve at half-maximal effect
# Method in brief: (§5)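 600 HEK293 cells per well, dispensed already mixed with RealTime-Glo MT reagents. Compound dosing came 5 h later. The same wells were read for luminescence at 0, 8, 16, 24, 32 and 40 h of exposure at 37 C.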
# [13] = A CellTox Green Cytotoxicity Assay to monitor cytotoxicity in HEK293 cells - 24 hour (AID 1224875); also: nearly all actives have a fitted effect of over 45% in size
# Method in brief: as §3
# [14] = A CellTox Green Cytotoxicity Assay to monitor cytotoxicity in HepG2 cells - 16 hour (AID 1224876); also: nearly all actives have a fitted effect of over 45% in size
# Method in brief: (§6)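 First, HepG2 cells (600/well) mixed with reagent were plated; second, after 5 h at 37 C they received compounds via pintool; third, fluorescence was measured at 0 h through 40 h at 8 h intervals.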
# [15] = qHTS RealTime-Glo MT Cell Viability Assay in HepG2 cells - 32 hour (AID 1224877); also: nearly all actives have a fitted effect of over 55% in size
# Method in brief: as §1
# [16] = A CellTox Green Cytotoxicity Assay to monitor cytotoxicity in HepG2 cells - 24 hour (AID 1224878); also: nearly all actives have a fitted effect of over 45% in size
# Method in brief: as §6
# [17] = qHTS assay to identify small molecule antagonists of the estrogen related receptor (ERR) signaling pathway from Tox21 library (AID 1224848); also: nearly all actives have a fitted effect of over 50% in size; also: potency is read from the fitted curve at half-maximal effect
# Method in brief: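 Quantitative high-throughput format: ERR reporter cells (2,000/well) pre-incubated 6 h, treated 18 h at 37 C with compounds in DMSO alongside positive and negative controls, then read by ONE-Glo luminescence.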
# [18] = qHTS assay to identify small molecule agonists of the estrogen related receptor (ERR) signaling pathway from Tox21 library (AID 1224849; calls by dose curve; also: nearly all actives have a fitted effect of over 15% in size); settings: ERR reporter cell line, ONE-Glo luciferase, 18 h
# Method in brief: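 Quantitative HTS in agonist format: NTP ERR cell line, compounds transferred in DMSO after 6 h plating, 18 h incubation at 37 C, ONE-Glo luminescence endpoint.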
# [19] = A CellTox Green Cytotoxicity Assay to monitor cytotoxicity in HepG2 cells - 40 hour (AID 1224879); also: nearly all actives have a fitted effect of over 40% in size
# Method in brief: as §6
# [20] = qHTS RealTime-Glo MT Cell Viability Assay in HEK293 cells - 0 hour (AID 1224880)
# Method in brief: as §5
smiles,measurement,setting,value
C[C@H]1NCc2cc(-c3ccc4c(=O)c(C(=O)O)cn(C5CC5)c4c3OC(F)F)ccc21,"activity change, negative = cytotoxicity",[1],6.72% [at 15.8 µM]
same,activation (H2AX phosphorylation),[2],4.25% [at 31.6 µM]
same,activation,[3],0.068% [at 15.8 µM]
same,"activity change, negative = cytotoxicity",[4],0.563% [at 31.6 µM]
same,"activity change, negative = cytotoxicity",[5],-15.8% [at 15.8 µM]
same,"activity change, negative = cytotoxic",[6],-6.15% [at 15.8 µM]
same,cytotoxicity,[7],0.0457% [at 15.8 µM]
same,"activity change, negative = cytotoxic",[8],-10.9% [at 15.8 µM]
same,cytotoxicity increase,[9],-4.15% [at 15.8 µM]
same,"activity change, negative = cytotoxicity",[10],-1.72% [at 15.8 µM]
same,"viability change, negative = cytotoxic",[11],-17% [at 15.8 µM]
same,max response,[12],-6.6%
same,activity change,[13],"-2.55% [at 15.8 µM, stronger effect = higher value]"
same,cytotoxicity increase,[14],1.43% [at 15.8 µM]
same,"activity change, negative = cytotoxic",[15],-0.83% [at 15.8 µM]
same,cytotoxicity,[16],1.74% [at 15.8 µM]
Cc1ccc(C(C)C)cc2c(C)ccc1-2,Potency,[1],inactive
same,Potency,[2],inactive
same,Potency,[3],inactive
same,Potency,[4],inactive
same,Potency,[17],inactive
same,"activity change, positive = activation",[18]; at 42.5 µM (top of the series),-2.57%
same,Potency,[5],inactive
same,Potency,[6],inactive
same,Potency,[7],inactive
same,Potency,[8],inactive
same,Potency,[9],inactive
same,Potency,[10],inactive
same,Potency,[11],inactive
same,max response,[12],-5.67%
same,Potency,[13],inactive
same,Potency,[15],inactive
same,Potency,[16],inactive
same,Potency,[19],inactive
same,Potency,[20],inactive
Cc1ccc(C(=O)O)cc1,Potency,[1],inactive
same,Potency,[2],inactive
same,Potency,[3],inactive
same,Potency,[4],inactive
same,Potency,[17],inactive
same,"activity change, positive = activation",[18]; at 92.4 µM (top of the series),-0.305%
same,Potency,[5],inactive
same,Potency,[6],inactive
same,Potency,[7],inactive
same,Potency,[9],inactive
same,Potency,[10],inactive
same,Potency,[11],inactive
same,max response,[12],10%
same,Potency,[13],inactive
same,Potency,[15],inactive
same,Potency,[20],inactive
Nc1nc(-c2ccccc2)cs1,Potency,[1],inactive
same,Potency,[2],inactive
same,Potency,[3],inactive
same,Potency,[4],inactive
same,Potency,[17],inactive
same,"activity change, positive = activation",[18]; at 92.4 µM (top of the series),41.7% (active)
same,Potency,[5],inactive
same,Potency,[6],inactive
same,Potency,[7],inactive
same,Potency,[8],inactive
same,Potency,[9],inactive
same,Potency,[10],inactive
same,Potency,[11],inactive
same,max response,[12],-6.02%
same,Potency,[13],inactive
same,Potency,[14],inactive
same,Potency,[15],inactive
same,Potency,[16],inactive
same,Potency,[20],inactive
Clc1sc(Cl)c(Cl)c1Cl,Potency,[1],inactive
same,Potency,[2],inactive
same,Potency,[3],inactive
same,Potency,[4],inactive
same,Potency,[17],inactive
same,"activity change, positive = activation",[18]; at 92.4 µM (top of the series),4.94%
same,Potency,[5],inactive
same,Potency,[6],inactive
same,Potency,[7],inactive
same,Potency,[8],inactive
same,Potency,[9],inactive
same,Potency,[10],inactive
same,Potency,[11],inactive
same,max response,[12],7.4%
same,Potency,[14],inactive
same,Potency,[15],inactive
same,Potency,[16],inactive
same,Potency,[20],inactive
Cc1c(F)c(N2CCNC(C)C2)cc2c1c(=O)c(C(=O)O)cn2C1CC1 (centres undefined),Potency,[1],inactive
same,Potency,[2],inactive
same,Potency,[3],inactive
same,Potency,[4],inactive
same,Potency,[17],inactive
same,"activity change, positive = activation",[18]; at 42.5 µM (top of the series),9.53%
same,Potency,[5],inactive
same,Potency,[6],inactive
same,Potency,[7],inactive
same,Potency,[8],inactive
same,Potency,[9],inactive
same,Potency,[10],inactive
same,max response,[12],11.8%
same,Potency,[13],inactive
same,Potency,[14],inactive
same,Potency,[15],inactive
same,Potency,[16],inactive
same,Potency,[19],inactive
COC(=O)c1ccccc1C,Potency,[1],inactive
same,Potency,[2],inactive
same,Potency,[3],inactive
same,Potency,[4],inactive
same,Potency,[17],inactive
same,"activity change, positive = activation",[18]; at 92.4 µM (top of the series),3.57%
same,Potency,[5],inactive
same,Potency,[6],inactive
same,Potency,[7],inactive
same,Potency,[9],inactive
same,Potency,[10],inactive
same,Potency,[11],inactive
same,max response,[12],-4.12%
same,Potency,[13],inactive
same,Potency,[15],inactive
same,Potency,[16],inactive
same,Potency,[19],inactive
same,Potency,[20],inactive
O=C(O)c1cccc(C(F)(F)F)c1,Potency,[1],inactive
same,Potency,[2],inactive
same,Potency,[3],inactive
same,Potency,[4],inactive
same,Potency,[17],inactive
same,"activity change, positive = activation",[18]; at 92.4 µM (top of the series),-2.71%
same,Potency,[5],inactive
same,Potency,[6],inactive
same,Potency,[7],inactive
same,Potency,[8],inactive
same,Potency,[9],inactive
same,Potency,[10],inactive
same,Potency,[11],inactive
same,max response,[12],-0.78%
same,Potency,[13],inactive
same,Potency,[14],inactive
same,Potency,[15],inactive
same,Potency,[16],inactive
same,Potency,[20],inactive
Cc1cccc2cccnc12,Potency,[1],inactive
same,Potency,[2],inactive
same,Potency,[3],inactive
same,Potency,[4],inactive
same,Potency,[17],inactive
same,"activity change, positive = activation",[18]; at 92.4 µM (top of the series),0.0767%
same,Potency,[5],inactive
same,Potency,[6],inactive
same,Potency,[7],inactive
same,Potency,[8],inactive
same,Potency,[9],inactive
same,Potency,[10],inactive
same,Potency,[11],inactive
same,max response,[12],0.538%
same,Potency,[13],inactive
same,Potency,[14],inactive
same,Potency,[15],inactive
same,Potency,[16],inactive
same,Potency,[19],inactive
same,Potency,[20],inactive
Cc1cc(-c2ccc(N=Nc3cc(S(=O)(=O)O)c4ccccc4c3N)c(C)c2)ccc1N=Nc1cc(S(=O)(=O)O)c2ccccc2c1N,Potency,[1],inactive
same,Potency,[2],inactive
same,Potency,[3],inactive
same,Potency,[4],80.4 µM (active)
same,Potency,[17],5.48 µM (active)
same,"activity change, positive = activation",[18]; at 92.4 µM (top of the series),-50.3%
same,Potency,[6],2.2 µM (active)
same,Potency,[7],inactive
same,Potency,[8],inactive
same,Potency,[9],49.2 µM (active)
same,Potency,[11],inactive
same,Potency,[12],2.2 µM (active)
same,Potency,[14],inactive
same,Potency,[15],inactive
same,Potency,[16],inactive
same,Potency,[19],inactive
same,Potency,[20],inactive
CCN(CCN)c1cccc(C)c1,Potency,[1],inactive
same,Potency,[2],inactive
same,Potency,[3],inactive
same,Potency,[4],inactive
same,"activity change, positive = activation",[18]; at 92.4 µM (top of the series),-29% and -22.9%
same,Potency,[5],inactive
same,Potency,[6],inactive
same,Potency,[7],inactive
same,Potency,[8],inactive
same,Potency,[9],inactive
same,Potency,[10],inactive
same,Potency,[11],inactive
same,max response,[12],-16.9% and 1.24%
same,Potency,[13],inactive
same,Potency,[14],inactive
same,Potency,[15],inactive
same,Potency,[16],inactive
same,Potency,[19],inactive
same,Potency,[20],inactive
CCc1ccc(Br)cc1,Potency,[1],inactive
same,Potency,[2],inactive
same,Potency,[3],inactive
same,Potency,[4],inactive
same,Potency,[17],inactive
same,"activity change, positive = activation",[18]; at 92.4 µM (top of the series),5.1%
same,Potency,[5],inactive
same,Potency,[6],inactive
same,Potency,[7],inactive
same,Potency,[8],inactive
same,Potency,[9],inactive
same,Potency,[10],inactive
same,max response,[12],5.1%
same,Potency,[13],inactive
same,Potency,[14],inactive
same,Potency,[15],inactive
same,Potency,[16],inactive
same,Potency,[19],inactive
same,Potency,[20],inactive
OC/C=C/CO,Potency,[1],inactive
same,Potency,[2],inactive
same,Potency,[3],inactive
same,Potency,[4],inactive
same,Potency,[5],inactive
same,Potency,[6],inactive
same,Potency,[7],inactive
same,Potency,[8],inactive
same,Potency,[9],inactive
same,Potency,[10],inactive
same,Potency,[11],inactive
same,max response,[12],0.626%
same,Potency,[13],inactive
same,Potency,[14],inactive
same,Potency,[15],inactive
same,Potency,[16],inactive

# Reference: PubChem BioAssay (Tox21)
